About 10,000 (3%) of roughly 330,000 compounds were called active. The full list was thinned out, with actives kept by preference. A number with no mark means an inactive call.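 How the source made its calls: active means inhibition of at least 50% at 8 µM in the primary screen; inactive means the rest.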
These compounds were tested against Protein Mdm4 (Homo sapiens) + E3 ubiquitin-protein ligase Mdm2 (Homo sapiens) (UniProt O15151+Q00987) (assay: disruptors of Mdm2/MdmX RING complex – cell-based, luminescence, split luciferase, SaOS-2, uHTS, primary screen (AID 485346)). Details: SaOS-2 split-luciferase Mdm2/MdmX complementation, at 8 µM, stronger effect = higher value.
Chain of Protein Mdm4 (Homo sapiens) + E3 ubiquitin-protein ligase Mdm2 (Homo sapiens) (O15151 whole entry, looked up): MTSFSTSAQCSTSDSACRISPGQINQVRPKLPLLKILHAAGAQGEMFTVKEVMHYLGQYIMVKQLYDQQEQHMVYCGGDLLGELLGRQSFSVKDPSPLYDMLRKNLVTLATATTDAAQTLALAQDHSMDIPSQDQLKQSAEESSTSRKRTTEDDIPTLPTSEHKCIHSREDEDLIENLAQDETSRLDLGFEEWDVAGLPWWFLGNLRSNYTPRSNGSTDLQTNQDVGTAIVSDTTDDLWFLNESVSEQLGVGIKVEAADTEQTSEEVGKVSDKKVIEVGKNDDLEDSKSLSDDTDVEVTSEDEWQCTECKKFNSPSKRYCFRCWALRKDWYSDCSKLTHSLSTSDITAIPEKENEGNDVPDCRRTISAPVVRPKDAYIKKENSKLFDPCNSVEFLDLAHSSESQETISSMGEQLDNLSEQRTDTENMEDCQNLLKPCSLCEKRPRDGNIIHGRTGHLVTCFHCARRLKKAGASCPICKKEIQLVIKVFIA
Chain of Protein Mdm4 (Homo sapiens) + E3 ubiquitin-protein ligase Mdm2 (Homo sapiens) (Q00987 whole entry, looked up): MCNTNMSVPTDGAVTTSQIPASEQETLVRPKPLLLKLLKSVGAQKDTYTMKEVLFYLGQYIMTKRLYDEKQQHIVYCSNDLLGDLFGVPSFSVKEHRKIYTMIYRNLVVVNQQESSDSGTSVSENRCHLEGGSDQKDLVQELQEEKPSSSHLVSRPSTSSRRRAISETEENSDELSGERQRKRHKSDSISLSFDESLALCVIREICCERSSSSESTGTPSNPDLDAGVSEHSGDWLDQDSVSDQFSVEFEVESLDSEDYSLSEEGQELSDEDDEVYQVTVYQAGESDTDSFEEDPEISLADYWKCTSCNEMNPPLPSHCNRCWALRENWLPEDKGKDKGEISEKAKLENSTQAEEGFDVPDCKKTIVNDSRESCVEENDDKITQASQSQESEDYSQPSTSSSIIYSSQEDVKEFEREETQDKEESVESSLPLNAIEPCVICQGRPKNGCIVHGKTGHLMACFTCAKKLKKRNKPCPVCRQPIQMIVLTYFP
`COc1ccc(CNC(=O)COC(=O)CCS(=O)(=O)c2ccc(C)cc2)cc1OC` gave an inhibition of 21.8%. With `COC(C[C@@H](O)[C@H](C)[C@H](O)COCc1ccccc1)OC` the inhibition was 26.1%. For `NC(=O)C(Cc1ccccc1)NC(=O)C12CC3CC(CC(C3)C1)C2` (stereo unspecified), the inhibition was 2.27%. Compound `COc1cccc(OC)c1C(=O)N1CCN(Cc2cccnc2)CC1` has an inhibition of -4.03%. For `Cc1c(NC(=O)CSc2nnc(-c3cccnc3)n2N)c(=O)n(-c2ccccc2)n1C`, the inhibition was -18.9%. With `Cc1cc(CNCc2c(C(=O)N(C)Cc3ccccc3)nc3ccccn23)nn1C` the inhibition was 35.1%. With `C=CCn1c(-c2ccccc2OCC)n[nH]c1=S` the inhibition was 18.7%. In the case of `Brc1ccccc1/C=N/Nc1nc2ccccc2o1`, the inhibition is reported as 36.2%. Compound `Cc1ccccc1NC(=O)NCC1CCN(Cc2cccc(Cl)c2)CC1` has an inhibition of 8.22%. Compound `Cc1ccccc1NC(=O)CN1C(=O)N/C(=C\c2cccn2-c2cccc(C(=O)O)c2)C1=O` has an inhibition of 11.8%. `Cc1nc(Nc2ccccc2F)c2nnn(Cc3ccccc3Cl)c2n1` was tested, and the inhibition was 4.88%. Compound `Cc1cc(O)cc(O)c1C(=O)Cc1cnn(-c2ccccc2)c1` has an inhibition of -9.6%. In the case of `CCOCc1nnc(NC(=O)CCC2CCCCC2)s1`, the inhibition is reported as 15.7%. `Cc1cccc(CN2CCC(CNC(=O)Nc3ccc(F)c(Cl)c3)CC2)c1` was tested, and the inhibition was 51.6% (active). Work on `COc1ccccc1C(=O)NN1C(=O)C2C3C=CC(O3)C2C1=O` (stereo unspecified) yielded an inhibition of 14.8%. In the case of `Cc1ccc(C(=O)Nc2sc(Cc3ccc4c(c3)OCO4)c(C)c2C(N)=O)cc1`, the inhibition is reported as 75.3% (active). `Cc1cc(C)nc(N/N=C/c2c(C)oc3ccccc23)n1` gave an inhibition of 33.3%. `COc1ccccc1C1CC(=O)n2c(nc(-c3ccccc3)c2-c2ccccc2)S1` (stereo unspecified) was tested, and the inhibition was -21.8%. In the case of `CN(C)c1ccc(/C=C/C(=O)c2ccc(C(C)(C)C)cc2)cc1[N+](=O)[O-]`, the inhibition is reported as 30.9%. Compound `CC(C)c1cc(C(=O)O)n[nH]1` has an inhibition of 5.75%. `C/C(=C(\C#N)C(=O)NCCCN1CCOCC1)N(C)C` gave an inhibition of 13.1%. `CCCc1ccc(C(=O)COC(=O)CN2C(=O)NC3(CCCCC3C)C2=O)cc1` (stereo unspecified) gave an inhibition of 11.7%. `CCC(c1nnnn1C1CCCC1)N(Cc1cccs1)Cc1cc2cccc(C)c2[nH]c1=O` (stereo unspecified) was tested, and the inhibition was 56.1% (active). For `O=C(Nc1nnc(-c2ccc(Cl)cc2)o1)c1ccccc1Br`, the inhibition was -13.3%. In the case of `O=C(Nc1ccc(OC(F)(F)F)cc1)c1ccc2c(c1)no[n+]2[O-]`, the inhibition is reported as 19%. Compound `COc1ccccc1-c1sc2ccccc2c1-c1ccc(Br)nc1` has an inhibition of 1.19%. Work on `Cc1ccc(CN2CCC(N3CCC(C(=O)NCC4CCCO4)CC3)CC2)o1` (stereo unspecified) yielded an inhibition of 1.75%. With `COc1ccc(N2CCN(CCNC(=O)Nc3cc(Cl)ccc3Cl)CC2)cc1` the inhibition was 14.4%. `C=C1CCC(N(O)c2cc(C)on2)C(=C)CCC2C1CC2(C)C` (stereo unspecified) gave an inhibition of -8.29%. `COc1cccc(CNC(=O)c2nnn(CC(=O)Nc3cc(Cl)ccc3C)c2N)c1` was tested, and the inhibition was 77.9% (active). With `CC(Nc1nc(C(F)(F)F)nc2ccccc12)c1cccs1` (stereo unspecified) the inhibition was 69.6% (active). Compound `COC(=O)c1cccc(N(CC(=O)NCC2CCCO2)C(=O)CCC(=O)Nc2cc(C)on2)c1` (stereo unspecified) has an inhibition of 5.29%. `COc1ccc(C/C(N)=N/OC(=O)c2ccco2)cc1OC` gave an inhibition of 6.65%. Work on `Cc1cc(=O)oc2cc(OCCC[n+]3ccccc3)ccc12` yielded an inhibition of -31%. Compound `Cc1ccc(C)c(N2CCN(C(=O)CCCn3c(=O)c4cccn4c4cccnc43)CC2)c1` has an inhibition of 1.5%. Compound `CCOC(=O)/C=c1\s/c(=C\c2ccccc2OC)c(=O)n1CC(=O)N1CCOCC1` has an inhibition of 11.5%. In the case of `CC[C@H]1CN2CCc3cc(OC)c(OC)cc3[C@@H]2C[C@@H]1C[C@H]1NCCc2cc(OC)c(OC)cc21`, the inhibition is reported as 91.7% (active). With `Cc1cc(=O)[nH]c2nnnn12` the inhibition was 6.21%. In the case of `CC[C@]1(C(=O)OC)[C@H]2C(=O)N(Cc3ccccc3)C(=O)[C@H]2[C@H]2CN=C(SCc3ccc(C#N)cc3)N21`, the inhibition is reported as 93% (active). `CCOC(=O)CC(=O)CSc1nc(-c2ccccc2)cc(-c2ccc(Cl)cc2)c1C#N` gave an inhibition of 17%. With `COc1ccc(C(C(=O)NC2CCCCC2)N(C(=O)c2snc(C(N)=O)c2N)c2ccccc2OC)cc1` (stereo unspecified) the inhibition was 23.2%. `O=c1c2ccccc2[nH]c(=S)n1CCN1CCC(=C(c2ccc(F)cc2)c2ccc(F)cc2)CC1` was tested, and the inhibition was -6.96%. `N#Cc1nc(-c2cccc3ccccc23)oc1N` was tested, and the inhibition was 23%. In the case of `CC(C)(C)NS(=O)(=O)CC12CCC(CC1=O)C2(C)C` (stereo unspecified), the inhibition is reported as 8.21%. With `CN(C)c1ccc(-n2cccc2/C=C2/SC(=Nc3ccc(F)cc3)NC2=O)cc1` the inhibition was 53.3% (active). Compound `Cc1ccc2[nH]c3c(=O)n(Cc4ccccn4)cnc3c2c1` has an inhibition of 7.52%. `CCN(CC)c1ccc(NC(=O)CCc2nnc3ccc(N4CCCCC4)nn23)c(C)c1` showed an inhibition of 15.3%. `CCn1c(CC(=O)Nc2ccccc2C)nnc1SCC(=O)NC1=NCCS1` showed an inhibition of 6.16%. With `N#Cc1ccc(C(=O)Nc2cccc3cccnc23)c(F)c1` the inhibition was 56.2% (active). `O=C(Nc1cccc(C(F)(F)F)c1)c1ccc(N2CCNCC2)c([N+](=O)[O-])c1` was tested, and the inhibition was 52.8% (active). For `COc1ccc(C(O)(C2CCCCC2)C(CN2CCCC2)c2ccccc2)cc1` (stereo unspecified), the inhibition was 33.8%. Compound `CC1CCN(C(=O)c2cc3nc(C4CC4)cc(C(F)(F)F)n3n2)CC1` has an inhibition of 0.061%. With `Cc1ccc(OCC(=O)Nc2ccc(NC(=O)c3cccs3)cc2)c(C)c1` the inhibition was 13.5%. Work on `Cc1nc2nc(SCC(=O)Nc3cccc(F)c3)[nH]c2cc1Br` yielded an inhibition of 23.9%. With `O=C(NNc1ccccc1Cl)C(O)(c1cccc(C(F)(F)F)c1)c1cccc(C(F)(F)F)c1` the inhibition was 94.5% (active). With `CC(C(=O)Nc1ccc(F)c(F)c1F)N1CCCCCC1` (stereo unspecified) the inhibition was 24.1%. For `CC(=O)N1CCc2c(sc(NC(=O)CCS(=O)(=O)c3ccccc3)c2C#N)C1`, the inhibition was 86.2% (active). For `Cc1cc(C(=O)COC(=O)CCCN2C(=O)c3ccccc3C2=O)c(C)n1C`, the inhibition was 6.08%. In the case of `CC(=O)c1ccc2c(c1)c1ccccc1n2CC(C)C`, the inhibition is reported as 47.4%. Work on `CCOCCCNC(=S)N1CCC(NC(=O)C2CCCCC2)CC1` yielded an inhibition of 15.2%. `Cc1cc(NC(=O)CCC(=O)N(Cc2ccccc2)C(C(=O)NC2CCCC2)c2ccc(C)o2)no1` (stereo unspecified) gave an inhibition of 16.1%. With `COc1ccc(NC(=O)CN(C)CC(=O)Nc2cccc(C(F)(F)F)c2)cc1` the inhibition was 14.9%. `Cc1cn(COC/C=C/c2ccccc2)c(=O)[nH]c1=O` was tested, and the inhibition was 7.02%. In the case of `CC(=O)Nc1ccccc1NC(=O)c1cc(C)cc(C)c1`, the inhibition is reported as -1.21%. Work on `CC(=N\NC(=O)c1cc(Br)ccc1O)/C(=N/O)C(=O)Nc1ccccc1` yielded an inhibition of 36.7%. For `COc1ccccc1N1CCN(/N=C/c2ccc(O)cc2O)CC1`, the inhibition was 16.1%. For `Cc1cccc(C(=O)Nc2ccc(CC(=O)O)cc2)c1`, the inhibition was -7.55%. For `CCN1CCCC1CNC(=O)c1cc2c(=O)n(C)c3ccccc3c2n1C` (stereo unspecified), the inhibition was 18.3%. `COCC1CCCN(C(=O)c2ccc3oc(C(C)C)nc3c2)C1` (stereo unspecified) showed an inhibition of 28.6%. For `Cc1ccc(/C=C2\SC(=S)N(CCC(=O)Nc3ccc(O)cc3)C2=O)cc1`, the inhibition was 20.5%. Compound `O=c1c2c3c(sc2n(CCN2CCCC2)c(=O)n1Cc1ccccc1)CCCCC3` has an inhibition of 28.5%. `C#CCOCCOCCOCCNc1nc(N2CCN(C(=O)CCCCCCCCCCNC(=O)Cn3cc(CCCCCN)nn3)CC2)nc(N2CCN(C(=O)CCCCCCCCCCNC(=O)[C@H](CO)n3cc(CCCSC)nn3)CC2)n1` showed an inhibition of 11.3%. `CCCCCNC(=O)c1cccnc1SCC(=O)Nc1ccccc1OC` gave an inhibition of 1.51%. Work on `O=C(NNC1=C(C(=O)C(F)(F)F)CCC1)c1ccncc1` yielded an inhibition of 8.09%. `CCC(C)NC(=O)c1cc(Cl)ccc1OC` (stereo unspecified) gave an inhibition of 2.55%. For `CCC(C)Cn1c(O)cc2nn(-c3nc4ccccc4s3)c(=O)c-2c1C` (stereo unspecified), the inhibition was 39.4%. `Cn1c(C(=O)NCCCN2CCN(c3cccc(Cl)c3)CC2)cc2c(=O)n(C)c3ccccc3c21` was tested, and the inhibition was 76.9% (active). Compound `COc1ccc(-c2nc3cnccn3c2NC2CCCCC2)cc1-c1cccc(Cl)c1` has an inhibition of 34.9%. In the case of `COc1ccc(NC(=O)C(=O)NCC(=O)Nc2cccc(C(F)(F)F)c2)cc1`, the inhibition is reported as 12.2%. `CCCCNC(=O)C(C)N(CCN(C)C)C(=O)CCCN1C(=O)NC(c2ccc(Cl)cc2)C(C(=O)OCc2ccccc2)=C1C` (stereo unspecified) was tested, and the inhibition was 84.8% (active). Compound `Cc1ccc2[nH]c(=O)c(CC(=O)O)c(-c3ccccc3)c2c1` has an inhibition of 22%. Compound `O=C(O)c1ccccc1CSc1nc2ccccc2s1` has an inhibition of -21.2%. With `COc1ccc(OCC(=O)Nc2ccc(NC(=O)c3ccco3)c(C)c2)cc1` the inhibition was -0.739%. With `O=C(Nc1ccc2c(c1)OCCO2)C1CCCN(c2ncccn2)C1` (stereo unspecified) the inhibition was -64.3%. Compound `Cc1c(NC(=O)CN(C)CC(=O)Nc2ccc(F)c(F)c2F)c(=O)n(-c2ccccc2)n1C` has an inhibition of 7.46%. `O=C(N1CCCC1)C12CC3CC(C1)CC(C(=O)N1CCCC1)(C3)C2` showed an inhibition of 0.875%. With `COc1ccc(C(=O)Nc2nc(-c3ccc(OC)cc3)c(-c3ccc([N+](=O)[O-])cc3)s2)cc1` the inhibition was 13.4%. For `COc1ccc([C@H]2CC(=O)C=C(c3ccc(OC(F)(F)F)cc3)C2)cc1OC`, the inhibition was -6.36%. With `OC(CNC1CCCC1)COc1ccc(F)cc1` (stereo unspecified) the inhibition was 7.59%. `COc1cc(C(C(=O)NC2CCCC2)N(Cc2ccccc2)C(=O)c2snc(C(N)=O)c2N)ccc1O` (stereo unspecified) was tested, and the inhibition was 21.6%. `COc1cc(C(=O)NCc2nnc(SCC(=O)Nc3nc4ccc(C)cc4s3)o2)cc(OC)c1OC` was tested, and the inhibition was 53.5% (active).

From PubChem BioAssay AID485346 (Sanford-Burnham Center for Chemical Genomics, 2010)
